Compound activity as filed in PubChem.
Shown are actives, neighbours in structure and some others; about 3.4% of the full set was active somewhere.
Ecoli rRNA inh: inhibitors of bacterial rRNA selective over humanized ribosomes. GFP signal change (wild-type ribosome), % (concentration not given with the values). 350,000 compounds, 1.6% hits. E. coli WT GFP vs humanized-ribosome RFP mutants, fluorescence, 24 h; hits give low values; DMSO median 0, no signal -100;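 active = significant combined selectivity score with lowered wild-type GFP, culture density cut under 30%, mutant RFP and density less affected; inactive = any of these conditions unmet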
LGR2 inh: Drosophila LGR2 receptor signaling inhibition; inhibition, % at 9.99 µM; AID 720647; HEK293 LGR2, CRE-luciferase, bursicon-stimulated, 4 h; 380,000 compounds, 0.35% hits;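 active = drop in luminescence signal, shown as inhibition above about 50% in the replicate tests, limit read from the data, passing the limit was not always enough; inconclusive = probably only some replicates passing the limit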;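 also: agonist challenge used bursicon conditioned medium at about half maximal strength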
PGC1a acetyl inh: lowers PGC1a acetylation signal in U2OS cells | AlphaScreen anti-acetyl-lysine; with virally co-expressed GCN5 acetyltransferase | inhibition, % at 15.6 µM | 350,000 compounds, 0.17% hits;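 active = every replicate shows inhibition of at least 40%; inconclusive = mean inhibition at least 40% but some replicate below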;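 also: 0% = neutral control wells and 100% = positive control wells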
PAX8 reporter: inhibitors of PAX8 transcriptional activity in RMG-I cells. 360,000 compounds, 1.2% hits. inhibition, % at 12.6 µM. RMG-I TPO-luciferase reporter, SteadyGlo, 24 h;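 active = mean replicate inhibition at least 60% with every replicate also reaching 60%; inconclusive = only one of the two criteria is met; inactive = mean below 60% and not all replicates reaching 60%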;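 also: luciferase light reporting Pax8 driven TPO promoter activity; plate controls were median of neutral control wells for no effect and mitoxantrone controls for full effect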
SIRT5 inh: sirtuin-5 (human) deacylase inhibition | Q9NXA8 | Purified SirT5, succinyl-peptide AMC, trypsin-coupled fluorescence | inhibition, % at 15 µM | 330,000 compounds, 1.1% hits | AID 652115; in the data active = inhibition above about 15%; inconclusive = no clear call, values can overlap the other calls
Target sequence (Q9NXA8 whole entry, looked up): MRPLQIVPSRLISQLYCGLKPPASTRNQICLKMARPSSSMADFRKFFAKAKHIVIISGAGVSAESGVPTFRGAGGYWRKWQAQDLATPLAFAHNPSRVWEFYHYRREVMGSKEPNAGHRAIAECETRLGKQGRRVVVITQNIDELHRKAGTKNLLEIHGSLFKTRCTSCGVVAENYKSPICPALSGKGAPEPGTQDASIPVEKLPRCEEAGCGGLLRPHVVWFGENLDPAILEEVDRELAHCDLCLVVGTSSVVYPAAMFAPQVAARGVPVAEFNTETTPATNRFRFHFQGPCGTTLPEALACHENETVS
EWS-Fli inh: inhibitors of EWS/Fli oncoprotein transcriptional activity; A673 NR0B1-luciferase reporter, viability-normalised; 350,000 compounds, 0.67% hits; inhibition, % at 12.6 µM; AID 651661;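 active = mean inhibition of at least 50% after viability correction, with every replicate also passing that limit; inconclusive = mean reaches 50% but only one of two replicates passes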;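 also: firefly luciferase signal divided by Alamar Blue viability fluorescence both relative to DMSO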
* = called active by the depositor; ? = inconclusive; nt = not tested or not shown; ! = not confirmed by another sample.

SMILES	Ecoli rRNA inh	LGR2 inh	PGC1a acetyl inh	PAX8 reporter	SIRT5 inh	EWS-Fli inh
COCc1cn(CC[C@H]2CC[C@@H](NC(=O)Cc3cccnc3)[C@H](CO)O2)nn1	2	-39	2	-3	-1	-8
CCCNC(=O)N[C@H]1C=C[C@H](CC(=O)NCCc2ccccc2)O[C@@H]1CO	3	-18	-5	-4	-2	4
Cc1c(NC(=O)c2cccc(NC(=O)COc3ccccc3C#N)c2)c(=O)n(-c2ccccc2)n1C	4	?	nt	65*	-6	?
O=C(N/N=C/c1c(O)ccc2ccccc12)c1cccc(C(F)(F)F)c1	nt	22	nt	70*	nt	nt
CC(C)NC(=O)N(C)C[C@@H]1Oc2ncc(C#CCc3ccccc3)cc2C(=O)N([C@H](C)CO)C[C@@H]1C	3	-2	nt	nt	3	1
CCOc1cccc2sc(NC(=O)CCS(=O)(=O)c3ccccc3)nc12	-1	15	19	87*	0	2
O=[N+]([O-])c1ccc(N=Nc2c(Cl)cc(O)cc2Cl)cc1	-5	22	-53	98*	2	-15
O=C(Nc1cnc2ccccn2c1=O)c1ccc(Cl)cc1Cl	-4	71*	3	-34	-2	41
CN1c2ccc(C3=CCCCC3)cc2[C@H]2[C@H](CCN2C(=O)C2CCCCC2)[C@@H]1CO	-5	0	-11	20	9	-14
CCOC1=C/C(=C/c2c(N)n3nc(S(=O)(=O)CC)sc3nc2=O)C=CC1=O	-6	-12	nt	2	9	9
C[C@H](CO)N1C[C@H](C)[C@H](CN(C)Cc2ccccc2F)Oc2cc(C#CC3CC3)ccc2S1(=O)=O	-11	-6	-3	nt	43*	-3
Cc1ccc(-c2nc3cnccn3c2Nc2ccc3c(c2)OCO3)o1	-17*	-11	6	0	1	7
C[C@@H]1CN([C@@H](C)CO)C(=O)c2cc(NC(=O)Nc3ccc(C(F)(F)F)cc3)ccc2O[C@@H](C)CCCCO[C@@H]1CN(C)C(=O)Nc1ccccc1	1	1	16	-12	0	-7
CO[C@H]1CN(C)C(=O)c2ccc(NC(=O)C3CC3)cc2OC[C@@H](C)N(CC2CCOCC2)C[C@@H]1C	1	12	0	nt	nt	-8
COc1ccc2c(c1)C(CC(C)=O)N(c1ccc(-c3cccs3)cc1)C(c1ccsc1)=C2 (stereo not drawn)	-35	-29	nt	64*	-3	18
COc1ccc(S(=O)(=O)N(C)C[C@@H]2OCCCC[C@H](C)Oc3ccc(NS(=O)(=O)c4ccc(F)cc4)cc3C(=O)N([C@H](C)CO)C[C@H]2C)cc1	0	-6	-1	43	19*	1
O=C(C[C@@H]1CC[C@@H](NC(=O)Nc2ccccc2F)[C@@H](CO)O1)NCc1ccc(Cl)cc1	-5	-6	10	-2	2	7
CC(=O)n1cc(N(C(=O)CCl)c2ccc(C)cc2)c2ccccc21	-20	-4	12	104*	1	40
Cc1ccc(-c2nc3c(Br)cc(C)cn3c2Cc2cccc(Cl)c2)cc1	-6	-7	nt	-5	-3	-4
C/C=C/c1cnc2c(c1)C(=O)N([C@@H](C)CO)C[C@@H](C)[C@H](CN(C)C(=O)c1cccc(F)c1)O2	0	17	-2	-15	6	-8
COc1ccc(C[C@@H]2CCn3nncc3COC[C@H](CC(C)C)NC2=O)cc1	5	nt	nt	nt	nt	nt
CNc1nc(Cl)nc2ncn(C)c12	22	9	16	-5	16*	-2
O=C(C[C@@H]1CC[C@@H](NC(=O)Nc2ccc(F)cc2)[C@@H](CO)O1)NCc1cccc(F)c1	0	-13	-8	nt	9	3
O=C(Cc1ccc(Cl)cc1)Nc1ccc(CN2CCCCC2)cc1	2	11	nt	2	80*	14
O=C(C1CCCC1)N1C[C@@H]2N[C@H](C1)C2c1ccc(-c2ccccc2F)cc1 (stereo partly drawn)	-32	-1	-1	nt	25*!	-5
Cc1ccccc1NC(=O)Nc1ccc2c(c1)C(=O)N(C)[C@H]1CC[C@@H](CC(=O)O)O[C@@H]1CO2	4	-2	-4	-13	nt	7
O=C(C[C@H]1CC[C@@H]2[C@H](COC[C@@H](O)CN2Cc2ccccc2F)O1)NCc1ccccc1F	2	7	12	0	-2	5
C[C@H](O)C#Cc1cnc2c(c1)C(=O)N([C@H](C)CO)C[C@@H](C)[C@H](CN(C)C(=O)CC1CC1)O2	-4	3	-3	nt	0	2
C[C@H]1CCCCO[C@H](CN(C)S(=O)(=O)c2cccs2)[C@@H](C)CN([C@@H](C)CO)C(=O)c2cc(NC(=O)Nc3ccc(F)cc3)ccc2O1	2	-10	-23	-10	3	10
CC(C)NC(=O)Nc1ccc2c(c1)C(=O)N([C@H](C)CO)C[C@H](C)[C@H](CN(C)Cc1ccc(-c3ccccc3)cc1)O2	-41	14	3	-9	31*	nt
